Screening results deposited in PubChem BioAssay by several laboratories.
ADAM10 inh: human ADAM10 inhibitors, primary screen, biochemical, QFRET, HTS | Disintegrin and metalloproteinase domain-containing protein 10 (Homo sapiens), O14672 | recombinant ADAM10, EDANS/DABCYL FRET peptide cleavage, 3 h | inhibition, % at 7 µM | actives 0.62% (n = 370,000);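 active means inhibition above a per-campaign cutoff equal to the mean of compounds falling between control-based bounds plus 3 SD, cut at about 20% in these data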;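 further: 0% = DMSO wells while the 100% control is not disclosed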
proKLK7 act: proKLK7 zymogen activators, primary screen, biochemical, fluorescence intensity; Kallikrein-7 (Homo sapiens), P49862; purified proKLK7, EDANS-DABCYL substrate fluorescence; 100% is mature enzyme control, 0% vehicle; activation, % at 7 µM; actives 0.9% (n = 370,000); AID 652039, 2013;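 active means activation above the mean of all tested compounds plus 3 SD, computed per campaign excluding outliers beyond control limits, cut at about 13% in these data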
rCAG RNA binder: binders of r(CAG) RNA repeats, primary screen, biochemical, fluorescence; r(CAG) RNA repeat, TO-PRO-1 dye displacement fluorescence; inhibition, % at 3 µM; actives 1.3% (n = 370,000); AID 651821, 2012;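 active means inhibition above the plate cutoff, the mean of all test compounds on that plate plus 3 SD, cut at about 35% in these data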;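 further: 0% = DMSO alone and 100% = 100 µM mitoxantrone as full dye displacement; higher means more dye released from RNA so lower well fluorescence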
AHR activator: AHR activators, primary screen, cell-based, luminescence, luciferase reporter, human | Aryl hydrocarbon receptor (Homo sapiens), P35869 | AHR-responsive luciferase reporter cells | activation, % at 5 µM | actives 2.5% (n = 320,000); in the data active means activation above about 47%;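 further: 0% = vehicle wells and 100% = reference agonist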
Target sequence (P35869 whole entry, looked up): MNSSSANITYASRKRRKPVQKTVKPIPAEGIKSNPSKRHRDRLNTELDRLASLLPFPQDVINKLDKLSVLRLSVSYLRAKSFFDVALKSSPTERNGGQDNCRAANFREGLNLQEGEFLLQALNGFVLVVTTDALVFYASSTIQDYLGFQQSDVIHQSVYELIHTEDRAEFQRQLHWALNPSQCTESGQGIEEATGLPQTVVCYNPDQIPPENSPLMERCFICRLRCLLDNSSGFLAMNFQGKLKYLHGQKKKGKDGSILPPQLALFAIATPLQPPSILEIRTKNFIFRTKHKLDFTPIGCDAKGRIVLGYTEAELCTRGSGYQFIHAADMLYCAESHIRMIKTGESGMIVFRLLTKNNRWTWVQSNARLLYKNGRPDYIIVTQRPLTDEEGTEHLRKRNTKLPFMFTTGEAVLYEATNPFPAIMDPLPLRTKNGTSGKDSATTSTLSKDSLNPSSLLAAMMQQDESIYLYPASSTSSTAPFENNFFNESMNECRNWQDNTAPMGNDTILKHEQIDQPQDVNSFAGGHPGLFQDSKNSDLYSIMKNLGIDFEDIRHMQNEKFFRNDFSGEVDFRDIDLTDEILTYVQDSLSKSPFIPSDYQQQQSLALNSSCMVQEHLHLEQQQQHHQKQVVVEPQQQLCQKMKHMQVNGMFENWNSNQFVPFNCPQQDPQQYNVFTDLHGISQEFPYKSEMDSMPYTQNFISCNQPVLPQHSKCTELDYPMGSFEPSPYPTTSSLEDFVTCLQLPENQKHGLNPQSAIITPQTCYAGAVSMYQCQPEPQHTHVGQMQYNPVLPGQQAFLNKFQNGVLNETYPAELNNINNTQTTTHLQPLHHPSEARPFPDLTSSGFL
NR3A LBD binder: binders of NR3A ligand-binding domain, primary screen, biophysical, differential scanning fluorimetry, uHTS. Tm shift relative to glycine control, % at 25 µM. actives 2.5% (n = 340,000). Glutamate receptor ionotropic, NMDA 3A (GRIN3A) ligand-binding domain. AID 1259313, 2017. NR3A LBD differential scanning fluorimetry, Tm shift; 0% = protein alone, 100% = glycine-bound protein;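 active means melting temperature shift of at least 10% of the positive control shift, at one fixed dose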
ADAM17 inh: ADAM17 inhibitors, primary screen, biochemical, QFRET. Disintegrin and metalloproteinase domain-containing protein 17 (Homo sapiens), P78536. recombinant ADAM17, EDANS/DABCYL FRET peptide cleavage. inhibition, % at 6.95 µM. actives 0.83% (n = 370,000). AID 720648, 2013;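 active means inhibition above the mean of compounds lying between control limits plus 3 SD, set per campaign, cut at about 8.5% in these data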;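 further: 0% = DMSO-only wells as the low control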
* = called active by the depositor; / = not tested or not shown. An excerpt weighted towards active compounds, which were near 7% of everything screened.

SMILES	ADAM10 inh	proKLK7 act	rCAG RNA binder	AHR activator	NR3A LBD binder	ADAM17 inh
O=C(O)CCCCCCCCCCCc1ccccc1	-4.7	-0.4	35.8*	2.3	-1.8	-1.4
CN(C)C(/C=C/Nc1ccc([N+](=O)[O-])cc1)=C(C#N)C#N	2.6	-0.7	-0.8	31.8	17.9*	-4.7
COc1ccc(/C=N\NS(=O)(=O)c2ccc(Cl)cc2)cc1COc1ccccc1[N+](=O)[O-]	3.8	0.0	10.1	3.9	23.6*	-1.3
COc1ccc(Nc2cc(Nc3cccc(OC)c3)ncn2)cc1	9.4	0.4	1.0	10.8	27.4*	1.1
O=S(=O)(Nc1ccc(-n2cccc2)cc1)c1ccc(F)cc1	12.0	0.4	4.9	-0.9	-10.4	6.1
COc1ccccc1CNC(=O)CN1C(=O)NC(c2ccccc2)(c2ccccc2)C1=O	-9.4	-0.2	0.6	1.9	4.7	-3.5
CN(CCOC(=O)c1cc2ccccc2o1)C1CN(Cc2cn(Cc3cccc(F)c3)nn2)S(=O)(=O)C1 (stereo not drawn)	-6.6	-0.2	2.3	/	/	-5.9
CC(=O)c1c(-c2ccc(C)cc2)nc2c3ccccc3ccn12	-4.0	0.1	1.2	58.8*	1.1	0.0
O=c1cc(-c2ccccc2)oc2ccc(Cl)cc12	-15.2	-0.6	7.6	/	14.0*	-0.1
COc1ccc(C2C3=C(CCCC3=O)Nc3c(-c4ccccc4)c(C)nn32)cc1 (stereo not drawn)	/	/	/	9.6	-1.1	/
Cc1cc(NC(=O)CSc2nnc(C3CC3)n2Cc2ccccc2)no1	-11.2	-0.5	-0.3	-0.2	-0.6	-0.8
Cc1cccc(Nc2nc(OCC#N)nc(N(C)C)n2)c1	-2.4	-0.2	1.8	30.9	-2.6	-3.4
COc1ccccc1N1CCN(C(=O)c2oc3c(c2C)C(=O)CC(C)(C)C3)CC1	3.4	0.2	-11.2	0.9	0.9	-0.9
CCOC(=O)c1ccc(Nc2cc(C)nc(-c3ccccc3O)n2)cc1	6.9	-2.9	10.1	2.8	35.2*	-2.4
CCc1ccc(/C=C/C(=O)NC2=NCCS2)cc1	8.8	/	/	/	/	-1.1
CCN(Cc1nc2ccccc2c(=O)[nH]1)C(=O)c1ccc(C)c(NC(=O)c2ccco2)c1	-5.3	-0.2	1.4	7.5	-3.0	1.6
COc1ccc(S(=O)(=O)N(C)C[C@H]2Oc3c(NC(=O)CCC(F)(F)F)cccc3C(=O)N([C@H](C)CO)C[C@@H]2C)cc1	-1.5	0.0	-1.8	0.8	10.4*	-0.3
Cn1cc(/C=N/NC(N)=S)c2ccccc21	6.4	-0.6	2.9	14.9	-1.5	3.0
Cn1c(/C(C#N)=C(\O)c2ccc([N+](=O)[O-])s2)nc2ccccc21	-10.5	0.5	-1.5	12.1	-1.4	-6.1
CC(C)n1c2ccccc2c2nc3ccccc3nc21	-26.0	-9.7	1.7	56.9*	8.4	-10.0
CC(C)Oc1cccc(-c2cc(C(=O)NN3CCOCC3)c3ccccc3n2)c1	2.7	0.8	-0.4	28.2	-0.8	3.4
C=CCn1c(-c2cc(OC)cc(OC)c2)n[nH]c1=S	-5.3	-0.1	-3.3	14.3	-1.4	-5.7
O=c1[nH]cnc2nn(C3OC(CO)C(O)C3O)nc12 (stereo not drawn)	-6.6	-0.9	0.0	/	/	-1.8
Cc1ccc(C(=O)c2oc3ccccc3c2NC(=O)c2cc(-c3ccccc3O)n[nH]2)cc1	-3.6	-0.9	11.3	50.5*	31.4*	2.5
O=C(Nc1cccnc1)c1ccc(Cl)c(S(=O)(=O)N2CCc3ccccc32)c1	0.2	-0.1	2.3	11.8	2.5	2.2
SMILES	ADAM10 inh	proKLK7 act	rCAG RNA binder	AHR activator	NR3A LBD binder	ADAM17 inh
CC(C)(N[C@@H](Cc1ccccc1)C(=O)NCC(c1ccccc1)c1ccccc1)C(=O)NC1CCCCC1	-7.5	/	/	/	/	-2.2
Cc1ccc(S(=O)(=O)c2cc3c(=O)n4cccc(C)c4nc3n(Cc3ccncc3)c2=N)cc1	/	/	/	0.2	10.6*	/
COc1cccc(C(=O)Nc2ccc(C)cc2)c1	6.3	9.8	1.2	10.4	-9.7	-2.2
COCc1cc(N2CCNC[C@H]2C)ccc1N1C[C@@H](C)O[C@@H](C)C1	-11.2	1.0	5.1	/	/	-4.3
CC(C)=CC(=O)NCC1CCN(C(=O)C(=O)c2cc3ccccc3o2)CC1	-1.1	0.5	2.9	/	/	-1.0
C=CCc1cccc(/C=N/NC(=O)CNc2cccc3ccccc23)c1O	-164.9	2.1	13.0	42.3	29.8*	-46.4
N#CC1(NC(=O)COC(=O)c2ccccc2SCC(=O)N2CCCC2)CCCCC1	1.0	-0.3	-3.1	-3.0	12.6*	-4.7
O=C(NCC1CCCO1)c1sc2ccccc2c1Cl (stereo not drawn)	-8.4	0.9	-3.1	0.9	11.0*	-6.4
CC[C@@H](CCCc1ccc(F)cc1)CN(Cc1ccc(OC)cc1)S(=O)(=O)c1ccc(C)cc1	-8.5	0.2	6.8	/	/	-4.3
Cc1ccc(-n2nc3ccc(N)cc3n2)cc1Cl	-185.9	-48.9	11.2	28.5	-0.5	-70.9
Cc1nc2ccc(NC(=O)c3ccc(F)cc3F)cc2c(=O)[nH]1	-46.3	0.1	1.2	/	/	-10.7
C=CCc1c(C)nc(C)nc1N/N=C/c1ccc(F)cc1	8.2	-0.1	-0.8	77.0*	0.1	1.4
COC(=O)C1=C(C)N(Cc2ccccc2C(F)(F)F)C(=NCc2cccc(C(F)(F)F)c2)NC1c1ccc(F)cc1 (stereo not drawn)	-1.9	0.5	1.8	/	/	1.6
O=C1C2CCCN2C(c2ccccc2F)N1c1ccc(Cl)cc1 (stereo not drawn)	-1.2	-0.5	-2.0	51.5*	0.5	2.8
O=C(Oc1cc2oc(=O)cc(-c3ccccc3)c2cc1Cl)C1CCCCC1	-144.5	37.4*	6.0	3.5	-31.8	-52.7
COc1ccc(Oc2cn[nH]c2-c2ccc(O)cc2O)cc1	10.8	0.1	3.8	11.1	15.3*	6.6
O=C(c1ccccc1)c1ccc2nc(-c3ccc(NC(=O)c4ccccc4F)cc3)[nH]c2c1	-10.5	-2.9	12.2	-4.3	18.1*	-6.1
CC(=O)Nc1ccc(-c2csc(NC(=O)CCCc3cccs3)n2)cc1	-1.1	0.2	1.4	-1.5	19.2*	0.6
COc1cc(OC)cc(C(=O)Oc2ccc(/C=N/Nc3nc4ccccc4s3)cc2OC)c1	-12.6	-0.8	17.1	72.0*	18.0*	-2.5
Cc1ccc(NC(=O)c2ccc(NC3=NC4CS(=O)(=O)CC4S3)cc2)cc1 (stereo not drawn)	3.6	0.6	6.2	-0.3	1.2	-4.3
